# Experimental data from PubChem BioAssay (EPA / NIEHS).
# Several values for one entry are separate records, joined by “and”; a condition that tells them apart may be missing. Equal entries are not always repeated. Results filed as inconclusive are left out. Activity calls are given as the source filed them. The calls were made as follows: active = hit-call score of the fitted dose curve at least 0.9, where 1 is the maximum; inconclusive = response in the unintended direction; inactive = score below 0.9.
# Biological target: D(1A) dopamine receptor (Homo sapiens) (UniProt P21728)
# Experiment: NVS_GPCR_hDRD1: NovaScreen (NVS) G Protein-Coupled Receptor Assay for human Dopamine Receptor D1 (DRD1) (AID 2283269)
# Description: NVS_GPCR_hDRD1 is a biochemical, single-readout assay that uses extracted gene-proteins from HEK293 in a cell-free assay. Measurements were taken 1 hour after chemical dosing in a 96-well plate.NVS_GPCR_hDRD1 is one of one assay component(s) measured or calculated from the NVS_GPCR_hDRD1 assay. It is designed to make measurements of radioligand binding, a form of binding reporter, as detected with scintillation counting signals by Filter-based radiodetection technology.Data from the assay component NVS_GPCR_hDRD1 was analyzed into 1 assay endpoint. This assay endpoint, NVS_GPCR_hDRD1, was analyzed in the positive analysis fitting direction relative to DMSO as the negative control and baseline of activity. Using a type of binding reporter, loss-of-signal activity can be used to understand changes in the binding as they relate to the gene DRD1. Furthermore, this assay endpoint can be referred to as a primary readout, because the performed assay has only produced 1 assay endpoint. To generalize the intended target to other relatable targets, this assay endpoint is annotated to the gpcr intended target family, where the subfamily is rhodopsin-like receptor.
# Binding assays used specific radioligands (tritiated, iodinated) with non-radioactive competitive displacement ligands in agonist or antagonist protocols (as indicated) and various reference compounds and inhibitors to titrate specific binding to receptors and transporters. Most enzyme assays (CYPs, kinases, phosphatases, proteases, HDACs) used recombinant protein and specific substrates (fluorescence mostly, some colorimetric and radioactive) and inhibitors, followed by a biochemical separation of substrate and product. All assays for the biochemical HTS were initially run in duplicate at a single concentration (10 uM for CYP450 assays and 25 uM for all others). […] Each assay was run with positive and negative controls, and concurrent controls on every plate. The follow-up (secondary) screen tested active chemical-pairs in concentration series, as well as a few additional assays not tested in the primary screen, some selected negative inactives, and several cases re-run in the concentration series for confirmatory purposes.
# D(1A) dopamine receptor (Homo sapiens), sequence (P21728 whole entry, looked up): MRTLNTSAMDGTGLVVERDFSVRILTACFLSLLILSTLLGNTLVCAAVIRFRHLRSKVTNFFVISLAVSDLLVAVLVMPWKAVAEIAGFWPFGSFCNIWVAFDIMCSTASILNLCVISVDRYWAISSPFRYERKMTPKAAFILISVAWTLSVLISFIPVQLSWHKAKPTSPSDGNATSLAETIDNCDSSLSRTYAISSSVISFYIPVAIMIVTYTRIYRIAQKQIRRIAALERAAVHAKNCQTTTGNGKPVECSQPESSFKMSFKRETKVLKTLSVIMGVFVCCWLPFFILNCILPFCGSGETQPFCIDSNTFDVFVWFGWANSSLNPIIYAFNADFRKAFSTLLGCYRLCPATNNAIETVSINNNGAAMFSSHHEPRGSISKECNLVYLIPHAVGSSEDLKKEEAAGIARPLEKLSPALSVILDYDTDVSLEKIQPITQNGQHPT
Compound,AC50,outcome
CC(C)(C)c1ccc(O)c(O)c1,25 µM (active),
COc1cc(OC)nc(NC(=O)NS(=O)(=O)Nc2ccccc2C(=O)N(C)C)n1,,inactive
CCc1cccc(CC)c1NC(=O)C(=O)O,,inactive
O=C1c2ccc(O)c(O)c2C(=O)c2c(O)ccc(O)c21,,inactive
CN(C)c1ccc(C(=C2C=CC(=[N+](C)C)C=C2)c2ccccc2)cc1,2.97 µM (active) and 3.18 µM (active),
NC(=NCCCCCCN=C(N)/N=C(\N)Nc1ccc(Cl)cc1)/N=C(\N)Nc1ccc(Cl)cc1,0.618 µM (active),
Clc1ccc(Nc2nnc(Cc3ccncc3)c3ccccc23)cc1,16 µM (active),
C/C=C/C(=O)C1=C(C)CCCC1(C)C,,inactive
CCCCCCCCCCCCCCCCCC[N+](C)(C)Cc1ccccc1,2.22 µM (active),
O=C1OC2(c3ccccc31)c1cc(I)c(O)c(I)c1Oc1c2cc(I)c(O)c1I,0.594 µM (active),
CCCCCCCCC(C)=O,,inactive
CCCCCCCCCCCCOS(=O)(=O)O,37.6 µM (active),
CC=O,,inactive
N=C(N)c1ccc(OCCCCCOc2ccc(C(=N)N)cc2)cc1,12.3 µM (active),
CCOC(=O)CN[C@@H](C(=O)N1CC[C@H]1C(=O)NCc1ccc(/C(N)=N/O)cc1)C1CCCCC1,,inactive
CN(Cc1cnc2nc(N)nc(N)c2n1)c1ccc(C(=O)N[C@@H](CCC(=O)O)C(=O)O)cc1,25 µM (active),
